This is an account of results in PMC11062922 (Nature Chemical Biology, 2023).

The structures appear in SMILES notation. Read-outs that look alike come from different tables or passages of the source.

Common to all, as to parameters: species or system human, MV4-11 + K-562 + COLO205 + SK-N-BE2 + OVCAR-8
Assay [1] relates to ACVR1B. The conditions noted are these: read-out: apparent Kd, n = 1.
Assay [2] concerns ACVR1. The conditions noted are these: read-out: apparent Kd, n = 1.
Assay [3] relates to EPHA1. The note with it: read-out: apparent Kd, n = 1.
The test system of assay [4] is FRK. The conditions noted are these: read-out: apparent Kd, n = 1.
Assay [5] deals with SIK2. The conditions noted are these: read-out: apparent Kd, n = 1.
The subject of assay [6] is ZAK. The conditions noted are these: read-out: apparent Kd, compound concentrations: 100 nM and 1000 nM (sheet 'Samples'), n = 1.
Assay [7] deals with DYRK1A. The note with it: read-out: apparent Kd, compound concentrations: 100 nM and 1000 nM (sheet 'Samples'), n = 1.
The test system of assay [8] is FLT3. The conditions noted are these: read-out: apparent Kd, n = 1.
Assay [9] deals with MAPK14. The conditions noted are these: read-out: apparent Kd, n = 1.
Assay [10] relates to BTK. The note with it: read-out: apparent Kd, n = 1.
Assay [11] relates to CSK. The note with it: read-out: apparent Kd, n = 1.
In assay [12] the test system is DDR1. The note with it: read-out: apparent Kd, n = 1.
Assay [13] concerns LYN. The conditions noted are these: read-out: apparent Kd, n = 1.
Assay [14] concerns SRC. The note with it: read-out: apparent Kd, compound concentrations: 100 nM and 1000 nM (sheet 'Samples'), n = 1.
Assay [15] deals with TNK2. The conditions noted are these: read-out: apparent Kd; compound concentrations:100 nM and 1000 nM (sheet 'Samples'); n = 1.
The mark [16] stands for this setting: compound concentrations:100 nM and 1000 nM (sheet 'Samples').

Consider `Cl.Oc1cccc(Nc2ccnc3cc(-c4ccncc4)ccc23)c1` [GW494601A], for which the potency estimated from few doses was 73.7 nM in assay [1] (compound concentrations: 100 nM and 1000 nM (sheet 'Samples'), CATDS: 4.2820592961585899E-2); 69 nM in assay [2] (compound concentrations: 100 nM and 1000 nM (sheet 'Samples'), CATDS: 4.3782572898148998E-2); 14.3 nM in assay [3] (compound concentrations: 100 nM and 1000 nM (sheet 'Samples'), CATDS: 8.3232336419421196E-2); 843 nM in assay [4] (compound concentrations: 100 nM and 1000 nM (sheet 'Samples'), CATDS: 2.21362656072501E-2); 1020 nM in assay [5] (compound concentrations: 100 nM and 1000 nM (sheet 'Samples'), CATDS: 2.1329898966899598E-2); 1580 nM in assay [6] (CATDS: 1.9718010562251101E-2).
In the case of `COc1ccccc1CNC1=NC(=O)/C(=C/c2ccc3ncccc3c2)S1` [RO4503315-000], in assay [7] (CATDS: 8.6327639243549595E-2), the potency estimated from few doses was 596 nM.
As for `COc1ccc(-n2cnc3c(N)ncnc32)cc1` [SKF-97236], the potency estimated from few doses in [8] (compound concentrations: 100 nM and 1000 nM (sheet 'Samples'), CATDS: 0.20462680651790399) is 598 nM; in [9] (compound concentrations: 100 nM and 1000 nM (sheet 'Samples'), CATDS: 0.140639496900372), 1390 nM.
`CCN(CC)CCOc1ccc(Nc2ncc3cc(-c4c(Cl)cccc4Cl)c(=O)n(C)c3n2)cc1` [SB-601273]: the potency estimated from few doses in assay [1] (setting [16]) was 170 nM; in [2] (setting [16]), 218 nM; in assay [10] (setting [16]), 318 nM; in assay [11] (setting [16]) it was 838 nM; in assay [12] (setting [16]) it was 165 nM; in assay [3] (setting [16]), 2.59 nM. The potency estimated from few doses in [8] (setting [16]) is 891 nM; in assay [4] (setting [16]), 103 nM; in assay [13] (setting [16]), 111 nM; in assay [9] (setting [16]) it was 678 nM; in [5] (setting [16]), 55.3 nM; in assay [14] (CATDS: 2.2831439455092799E-2) it was 137 nM. In assay [15], the potency estimated from few doses is 87.3 nM.
Regarding `NC(=O)c1cccc(Nc2nccc(Nc3cccc4[nH]ncc34)n2)c1` [GW782612X], the potency estimated from few doses is 401 nM in assay [1] (compound concentrations: 100 nM and 1000 nM (sheet 'Samples'), CATDS: 5.6390113546044701E-2); 122 nM in [2] (compound concentrations: 100 nM and 1000 nM (sheet 'Samples'), CATDS: 0.10376431199902); 411 nM in assay [4] (compound concentrations: 100 nM and 1000 nM (sheet 'Samples'), CATDS: 5.5821190853221701E-2).
For `O=C1N=C(NCc2ccccc2)S/C1=C\c1ccc2ncccc2c1` [RO4442080-000], the potency estimated from few doses in [7] (CATDS: 9.0282965342826302E-2) was 1320 nM.
For the molecule `Cc1cccc(Nc2nc(NCCN)ncc2C(N)=O)c1` [GSK1292139B], the potency estimated from few doses in [5] (compound concentrations: 100 nM and 1000 nM (sheet 'Samples'), CATDS: 8.4015516979832894E-2) is 925 nM.
As to `O=C1N=C(N[C@@H](CO)c2ccccc2)S/C1=C\c1ccc2ncccc2c1` [RO4554340-000], the potency estimated from few doses in assay [7] (CATDS: 0.16734351378465701) is 1030 nM.
For `Cc1ccc(O)cc1Nc1ccnc2cc(-c3ccc(CN4CCCCC4)o3)ccc12` [GW557777X], the potency estimated from few doses is 60.3 nM in [1] (compound concentrations: 100 nM and 1000 nM (sheet 'Samples'), CATDS: 2.3041961266034101E-2); 25.6 nM in [2] (compound concentrations: 100 nM and 1000 nM (sheet 'Samples'), CATDS: 2.9506962076646302E-2); 960 nM in [10] (compound concentrations: 100 nM and 1000 nM (sheet 'Samples'), CATDS: 1.36078174892899E-2); 358 nM in [11] (compound concentrations: 100 nM and 1000 nM (sheet 'Samples'), CATDS: 1.5702412967624198E-2); 1100 nM in [12] (compound concentrations: 100 nM and 1000 nM (sheet 'Samples'), CATDS: 1.3388843859825601E-2); 9.28 nM in assay [4] (compound concentrations: 100 nM and 1000 nM (sheet 'Samples'), CATDS: 4.1928462897336198E-2). Moreover, the potency estimated from few doses is 128 nM in assay [13] (compound concentrations: 100 nM and 1000 nM (sheet 'Samples'), CATDS: 1.9191353458574801E-2); 205 nM in assay [5] (compound concentrations: 100 nM and 1000 nM (sheet 'Samples'), CATDS: 1.7387307110144301E-2); 60.3 nM in [14] (CATDS: 2.30493923024673E-2); 672 nM in assay [6] (CATDS: 1.4248568360294899E-2).
